From PubChem BioAssay
NADH enzymes: inhibitors of PK/LDH coupling enzymes, profiling panel, artefact control, biochemical, MLSMR library | AID 774, 2007 | coupled PK/LDH NADH assays, four targets | IC50, µM (series often up to 10 µM), without a hit: at the highest dose inhibition | 65,000 tested, 0.02% active;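 active = single-dose screening hits from any of four coupled enzyme assays that gave an IC50 when retested across doses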;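 note: the DPM-DC format reads NADH fluorescence rather than 340 nm absorbance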
Autofluor 339: intrinsic fluorescence of library compounds, ex339/em460 – biochemical, MLSMR library, data from DPM-DC assay, artefact control, profiling panel | fluorescence fold increase at 10 µM | compound autofluorescence, ex339/em460 nm, NADH buffer; hits give high values; 1 = no-compound wells, NADH background | 65,000 tested, 5.5% active;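 active = at 10 µM, mean starting fluorescence two-fold or more over control wells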;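 note: signal is the first read of a kinetic run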
Spn MK inh: S. pneumoniae MK inhibitors, primary screen, biochemical, PK/LDH-coupled NADH absorbance; mevalonate kinase [Streptococcus pneumoniae D39]; purified MK, PK/LDH-coupled NADH absorbance 340 nm; inhibition, % at 10 µM; 65,000 tested, 0.48% active;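 active = ranked among the strongest by inhibition in the single 10 µM screen, a fixed top-ranked set picked for dose follow-up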
Spn PMK inh: S. pneumoniae PMK inhibitors, primary screen, biochemical, mevalonate pathway, pilot trial included; phosphomevalonate kinase (Streptococcus pneumoniae D39); purified PMK, PK/LDH-coupled NADH absorbance 340 nm; inhibition, % at 10 µM; 65,000 tested, 0.49% active; AID 539, 2006;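 active = top-ranked compounds by inhibition in the single 10 µM screen, taking a fixed number of the strongest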;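 note: 0% = full reaction with DMSO carrier and 100% = background rate without enzyme reaction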
DPM-DC inhibit: S. pneumoniae DPM-DC inhibitors, primary screen, biochemical, PK/LDH-coupled NADH fluorescence. purified DPM-DC. calls only at 10 µM. 65,000 tested, 0.49% active. AID 556, 2006;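 active = the 320 compounds with the highest percent inhibition in the single-dose primary screen, excluding strongly autofluorescent ones, cut at about 32% in these data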;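 note: kinetic rate of NADH fluorescence loss reporting ADP formed by the decarboxylase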
A340 absorber: compound light absorbance at 340 nm, profiling panel, artefact control, biochemical, MLSMR library, data from PS, PMK, MK assays; compound absorbance at 340 nm, fold over control; AID 708, 2007; fold change at 10 µM; 65,000 tested, under 10 active;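 active = at 10 µM dose, initial 340 nm absorbance at least 2 fold that of control wells; inactive = change under 2 fold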;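 note: initial absorbance extrapolated from kinetic A340 decline of NADH oxidation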
Active calls of the source: *. Only some compounds are listed: those with a hit (about 6.5% of all), similar ones and a draw of the others.

Screening CCCN(CCO)Cc1cccc(Cl)c1 returned NADH enzymes 14%, Autofluor 339 1.1, Spn MK inh 41*, Spn PMK inh 0, DPM-DC inhibit inactive and A340 absorber 1.1.
Screening CC(=NCc1ccco1)c1c(C)[nH]n(-c2nc3ccccc3s2)c1=O returned NADH enzymes 16%, Autofluor 339 1.2, Spn MK inh 0, Spn PMK inh 12, DPM-DC inhibit active and A340 absorber 1.1.
For CCCCn1nc(NC(=O)c2cccs2)c2cc3ccccc3nc21 the results were NADH enzymes 10%, Autofluor 339 2.2*, Spn MK inh 14, Spn PMK inh 5 and A340 absorber 1.
Screening C/C(O)=c1/ccc2cccc3nc(C)nc1c23 returned NADH enzymes 13%, Autofluor 339 3*, Spn MK inh 0, Spn PMK inh 14, DPM-DC inhibit inactive and A340 absorber 1.1.
COc1ccc(CCn2c(=N)c(C(=O)NCc3ccco3)cc3c(=O)n4ccccc4nc32)cc1OC was read as NADH enzymes 3%, Autofluor 339 1.1, Spn MK inh 3, Spn PMK inh 6, DPM-DC inhibit inactive and A340 absorber 1.
Screening Cc1cccc(-n2c(Cc3cc(=O)[nH]c(=O)[nH]3)nnc2SCC(=O)NCc2ccco2)c1 returned NADH enzymes 2%, Autofluor 339 1.1, Spn MK inh 4, Spn PMK inh 16, DPM-DC inhibit inactive and A340 absorber 0.98.
Screening COc1ncnc(OC)c1NC(=O)c1ccc(F)cc1 returned NADH enzymes 33%, Autofluor 339 0.76, Spn MK inh 63*, Spn PMK inh 10, DPM-DC inhibit inactive and A340 absorber 0.98.
`COc1ccc2nc(SCC(=O)N3CCCCCC3)c(C#N)cc2c1` gave NADH enzymes 8%, Autofluor 339 1.3, Spn MK inh 12, Spn PMK inh 4, DPM-DC inhibit inactive and A340 absorber 1.
For CCOC(=O)N1CCC(Nc2nc3ccccc3n3nnnc23)CC1 the results were NADH enzymes 7%, Autofluor 339 4*, Spn MK inh 0, Spn PMK inh 13 and A340 absorber 1.
For CCc1cc(=O)oc2c(CN3CCCC3)c(O)c(Cl)cc12 the results were NADH enzymes 2%, Autofluor 339 2.3*, Spn MK inh 4, Spn PMK inh 0 and A340 absorber 1.1.
For COc1cccc(C(=O)OC2CCCN(C)C2)c1 (stereo not drawn) the results were NADH enzymes 3%, Autofluor 339 1, Spn PMK inh 3, DPM-DC inhibit inactive and A340 absorber 1.
CCOCC(=O)Nc1cccc(NC(C)=O)c1 was read as NADH enzymes 0%, Autofluor 339 1.1, Spn MK inh 1, Spn PMK inh 0, DPM-DC inhibit inactive and A340 absorber 0.99.
COc1ccccc1NC(=O)N(Cc1ccccc1)C1=NCC(C)S1 (stereo not drawn) was read as NADH enzymes 4%, Autofluor 339 1.1, Spn MK inh 2, Spn PMK inh 9, DPM-DC inhibit inactive and A340 absorber 1.
`CCOc1cccc(OCCCNCCCOC)c1` gave NADH enzymes 13%, Autofluor 339 1.1, Spn MK inh 40*, Spn PMK inh 0, DPM-DC inhibit inactive and A340 absorber 1.1.
COc1ccc(-c2cc(-c3ccccc3)n3ncnc3n2)cc1 was read as NADH enzymes 2%, Autofluor 339 2.4*, Spn MK inh 3, Spn PMK inh 0 and A340 absorber 1.1.
`O=C(Nc1ccon1)c1cnc2sccn2c1=O` gave NADH enzymes 8%, Autofluor 339 3.2*, Spn MK inh 5, Spn PMK inh 0, DPM-DC inhibit inactive and A340 absorber 1.1.
O=C(COc1cnc2ccccc2n1)NCCC1=CCCCC1 was read as NADH enzymes 16%, Autofluor 339 2, Spn MK inh 2, Spn PMK inh 11, DPM-DC inhibit active and A340 absorber 1.1.
For COc1cc2cc(C)c3nnc(SCC(N)=O)n3c2cc1OC the results were NADH enzymes 7%, Autofluor 339 1.2, Spn MK inh 5, Spn PMK inh 13, DPM-DC inhibit inactive and A340 absorber 1.1.
`Cc1cccc(-c2noc(CN(C)S(=O)(=O)c3cc(Cl)ccc3Cl)n2)c1` gave NADH enzymes 4%, Autofluor 339 1.1, Spn MK inh 5, Spn PMK inh 4, DPM-DC inhibit inactive and A340 absorber 1.
Screening Cc1ccc(NC(=O)CSc2nnc(CCCCCNC(=O)OC(C)(C)C)o2)c(C)c1 returned NADH enzymes 4%, Autofluor 339 1, Spn MK inh 6, Spn PMK inh 17, DPM-DC inhibit inactive and A340 absorber 0.98.
c1ccc(-c2nn3c(Cn4nnc5ccccc54)nnc3s2)cc1 was read as NADH enzymes 3%, Autofluor 339 1.1, Spn MK inh 7, Spn PMK inh 1, DPM-DC inhibit inactive and A340 absorber 1.
`COc1cccc2[nH]c3c(N4CCN(Cc5ccc6c(c5)OCO6)CC4)ncnc3c12` gave NADH enzymes 9%, Autofluor 339 3.9*, Spn MK inh 14, Spn PMK inh 4 and A340 absorber 1.1.
Cc1n[nH]c(C)c1SCC(=O)Nc1ccc(F)cc1 was read as NADH enzymes 5%, Autofluor 339 1.1, Spn MK inh 9, Spn PMK inh 5, DPM-DC inhibit inactive and A340 absorber 0.99.
COC(=O)c1ccc(Cc2ccc(C(=O)OC)o2)o1 was read as NADH enzymes 6%, Autofluor 339 0.99, Spn MK inh 0, Spn PMK inh 19, DPM-DC inhibit inactive and A340 absorber 0.99.
For COCC(C)NC(=O)c1cc(-c2ccccc2OC)on1 (stereo not drawn) the results were NADH enzymes 7%, Autofluor 339 1.2, Spn MK inh 7, Spn PMK inh 14, DPM-DC inhibit inactive and A340 absorber 1.
`COc1ccc2c(CN(C)c3ccccc3)cc(=O)oc2c1` gave NADH enzymes 9%, Autofluor 339 1.5, Spn MK inh 0, Spn PMK inh 13, DPM-DC inhibit inactive and A340 absorber 1.
Screening COc1nc(Nc2ccc(-c3nc4ccccc4o3)cc2)nc(N2CCOCC2)n1 returned NADH enzymes 4%, Autofluor 339 3.7*, Spn MK inh 8, Spn PMK inh 0 and A340 absorber 1.1.
